Assay outcomes as filed in PubChem.
Most compounds without a hit are left out; they make up all but 6.1% or so of the library.
DRD3 antagonist: D3 dopamine receptor (human) antagonism | D3R cells, DiscoveRx beta-arrestin luminescence, antagonist mode; stronger effect = lower value | max response, negative = inhibition, % | 2.5% of 360,000 active | AID 652054; in the data active = max response below about -50%; inconclusive = no clear call, values can overlap the other calls
Target sequence (P35462 whole entry, looked up): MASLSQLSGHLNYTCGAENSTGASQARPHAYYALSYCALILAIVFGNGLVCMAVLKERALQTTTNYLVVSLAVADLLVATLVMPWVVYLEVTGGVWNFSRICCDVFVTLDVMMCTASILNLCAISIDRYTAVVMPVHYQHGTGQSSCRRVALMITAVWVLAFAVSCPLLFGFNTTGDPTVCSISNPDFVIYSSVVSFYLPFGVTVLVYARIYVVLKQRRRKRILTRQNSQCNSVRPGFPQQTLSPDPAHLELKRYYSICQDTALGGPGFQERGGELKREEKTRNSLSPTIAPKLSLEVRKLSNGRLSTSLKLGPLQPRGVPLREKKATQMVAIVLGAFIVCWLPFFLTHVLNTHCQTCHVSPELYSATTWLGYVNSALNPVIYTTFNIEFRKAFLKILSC
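Cells plated overnight at 1500 cells/well, then exposed to library compounds with dopamine controls for 90 minutes at 37 degrees C. DiscoveRx reagent added for 30–60 minutes at room temperature; luminescence read, quantitative HTS format.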
D1 antagonist: antagonists of human D1 dopamine receptor; HEK293 TREx D1 cells, calcium flux, dopamine EC80; stronger effect = lower value; 3.2% of 360,000 active; activity change, negative = inhibition, % at 10 µM; in the data active = activity change below about -30%
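Antagonism measured as reduced calcium response to an EC80 dopamine addition following 180 s compound pre-read; cells were inducible HEK293 Trex D1 plated overnight at 30 C, read kinetically at 1 cycle/sec.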
D3 ag: activates the human D3 dopamine receptor; P35462; 0.58% of 410,000 active; D3R DiscoveRx beta-arrestin cells, luminescence, 90 min; AID 652048; max activation, %; in the data active = max activation above about 30%
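Agonist-mode cell screen: cells plated at 1500/well and incubated overnight at 37 °C, then exposed to library compounds for 90 min at 37 °C. Detection reagent was added for 30–60 min at room temperature, and luminescence was read.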
D1 PAM: enhances dopamine response at the human D1 receptor. P21728. HEK293 TREx D1 cells, calcium flux, dopamine EC20 potentiation. potentiation, % at 10 µM. 0.036% of 360,000 active; in the data active = potentiation above about 30%
D1 agonist: agonists of human D1 dopamine receptor | 1% of 360,000 active | P21728 | AID 504660 | HEK293 T-REx D1 cells, calcium flux, agonist mode | activation, % at 2 µM; in the data active = activation above about 30%
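Inducible HEK293 T-REx D1 cells, force-coupled to calcium signalling, were plated at 4000 cells/well with tetracycline and held overnight at 30 C. After no-wash calcium dye loading, compound-evoked calcium rise over 180 s flagged agonists.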
Large screens that a line does not name were inactive; ! = a repeat was not active.

COc1ccccc1NC(=O)CSc1oc(-c2ccccc2)nc1S(=O)(=O)c1ccccc1	none (no result: DRD3 antagonist)
CCn1cc(S(=O)(=O)c2ccc(C)cc2C)c(=O)c2cc(F)c(N3CCCC3)cc21	none (no result: DRD3 antagonist)
CCOc1ccc(CCNC(=O)c2cccc(-n3c(C)nc4cccnc43)c2)cc1	none (no result: DRD3 antagonist)
Cn1c(=O)[nH]c2cc(-c3noc(-c4ccc(F)cc4)n3)ccc21	none (no result: DRD3 antagonist)
COc1ccc(NC(=O)Nc2nnc(SCC(=O)Nc3cccc(C)c3C)s2)cc1	none (no result: DRD3 antagonist, D1 antagonist)
COc1ccc(Cl)cc1C(=O)C1CCCN(Cc2cnc(N3CCOCC3)s2)C1 (stereo unspecified)	DRD3 antagonist -79
Fc1ccc(CNc2cc(-c3ccccc3)nc3nncn23)cc1	none (no result: DRD3 antagonist)
O=C(NC1CCCN(CCc2ccccc2)C1)c1c[nH]c2ccccc12 (stereo unspecified)	none
Cc1cc(OCCN2CCC(Cc3ccccc3)CC2)ccc1[N+](=O)[O-]	DRD3 antagonist -63.5
COc1cc(Cc2cnc(N)nc2N)cc(OC)c1OC	D1 antagonist -48!
COC(=O)c1ccccc1NC(=O)N1CCC(n2c(C)nc3cccnc32)CC1	none (no result: DRD3 antagonist)
O=C(NC(=O)N1CCN(c2cccc(Cl)c2)CC1)c1ccccc1	DRD3 antagonist -72
COc1ccc(C(=O)CN2CCN(S(=O)(=O)c3ccc(C(C)C)cc3)CC2)cc1	none (no result: DRD3 antagonist)
COc1ccccc1NC(=O)c1oc2ccccc2c1NC(=O)Cc1cccs1	none (no result: DRD3 antagonist)
CCN(CC)S(=O)(=O)c1ccc(C(=O)/C=C/c2ccc(-c3ccc([N+](=O)[O-])cc3)o2)cc1	D1 antagonist -54
CCOC(=O)c1cc2c(=O)n3ccccc3nc2n(Cc2ccco2)c1=NC(=O)c1c(F)cccc1Cl	none (no result: DRD3 antagonist)
O=C(NCCCN1CCCC1)Nc1ccc(F)cc1	none
CCC1(C)Cc2c(C#N)c(N)sc(=S)c2CO1 (stereo unspecified)	DRD3 antagonist -85
CCc1ccc(S(=O)(=O)/N=C2\C=C(Nc3cccc(C(=O)O)c3)C(=O)c3ccccc32)cc1	DRD3 antagonist -93
COc1ccc(C(CNC(=O)COc2cccc(C(F)(F)F)c2)N2CCCC2)cc1 (stereo unspecified)	DRD3 antagonist -107
COc1cccc(N2CCN(C(=O)c3ccc(C)c(NC(=O)c4nsc5ccccc45)c3)CC2)c1	none (no result: DRD3 antagonist)
Cc1c(C)n(Cc2ccccc2)c2ccc(C(=O)NCCCN3CCOCC3)cc12	none
COc1ccc(NC(=O)CNS(=O)(=O)c2ccc(Cl)cc2)cc1OC	none
Cc1ccc(NC(=S)N2CCCCCC2)c(C)c1	none
COc1ccc(-c2nc3ccccc3n2Cc2ccc(Cl)cc2)cc1	D1 antagonist -32.5 (no result: DRD3 antagonist)
COc1ccccc1NC(=O)CSc1ncn[nH]1	none
CCc1ccc(Nc2nc3ccccc3nc2NS(=O)(=O)c2ccccc2)cc1	D1 antagonist -49 (no result: DRD3 antagonist)
Clc1cccc(/C=N/Nc2nc(Cl)nc3ccccc23)c1	DRD3 antagonist -60
Cc1cccc(-c2nn3c(=O)cc(CN4CCN(C(=O)c5ccccc5Br)CC4)nc3s2)c1	D1 antagonist -34 (no result: DRD3 antagonist)
O=C1CCC(CCC(=O)N2CCCC(C(=O)c3ccc4c5c(cccc35)CC4)C2)=NN1 (stereo unspecified)	none
COc1ccc(N(CC(=O)N/N=C/c2cccnc2)S(=O)(=O)c2ccc(C)cc2)cc1OC	D1 antagonist -52
O=C(N/N=C/c1sc2ccccc2c1O)c1cccc2ccccc12	D1 agonist 31.4
CCc1oc2ccccc2c1C(=O)CCN1CCCCC1	DRD3 antagonist -94
CC(Cc1cccs1)NC(=S)Nc1ccc(F)cc1 (stereo unspecified)	D1 antagonist -44
C=C(C)C1CC=C(CN2CCC(O)CC2)CC1 (stereo unspecified)	DRD3 antagonist inconclusive
COc1ccc(OCC(O)CNC(C)c2ccccc2)cc1 (stereo unspecified)	none
CC(=O)c1ccc2c(c1)N(CCCN(C)C)c1ccccc1S2	DRD3 antagonist -108 (no result: D1 antagonist, D1 PAM, D1 agonist)
Cc1ccccc1Nc1cccc2nonc12	D1 agonist 40
O=C(COc1ccccc1Cl)N1CCN(c2ccc([N+](=O)[O-])c(N3CCCCC3)c2)CC1	none
Cc1cc2c(s1)c1cnn(Cc3cc(F)c(F)cc3F)c(=O)c1n2C	none (no result: DRD3 antagonist, D3 ag)
CCN(CC)S(=O)(=O)c1ccc(C(=O)NNC(=O)c2cccs2)cc1	D1 antagonist -42.3
Cc1ccc2oc(=O)c3cnn(CC(=O)Nc4ccc(Br)cc4C)c3c2c1	none (no result: DRD3 antagonist)
O=C(NCCc1ccccc1)c1nc(-c2cccs2)no1	D1 antagonist -36
Cc1cccc(N2CCN(C(=O)C3CCN(S(=O)(=O)c4c(C)noc4/C=C/c4ccccc4F)CC3)CC2C)c1 (stereo unspecified)	none (no result: DRD3 antagonist)
COc1ccc(CNS(=O)(=O)c2ccc(F)c(C(=O)Nc3ccccc3OC)c2)cc1	D1 antagonist -37
COc1ccc(C2=NC3(CCCCCC3)N(CC(=O)Nc3ccc(C)c(C)c3)C2=O)cc1	none (no result: DRD3 antagonist)
CCc1ccc(C(=O)C(C)OC(=O)Cc2n[nH]c(=O)c3ccccc23)cc1 (stereo unspecified)	D1 PAM 30.6
O=C(NCC(c1ccco1)N1CCCCC1)c1ccc(NS(=O)(=O)c2ccc(F)cc2)cc1 (stereo unspecified)	none
Cc1[nH]c(=S)c(C#N)c(C)c1Cc1ccc(Cl)cc1Cl	D1 antagonist -51
CCN1CCCC1CNC(=O)c1cc(NC(C)=O)c(N(C)C)cc1OC (stereo unspecified)	DRD3 antagonist -88.4
COC(=O)c1ccc(-c2noc(CN(C)Cc3ccncc3C)n2)cc1	D1 antagonist -41
Cc1ccc(Oc2ncccc2C(=O)NCC(=O)O)cc1	DRD3 antagonist inconclusive, D1 antagonist -88
Cc1cc(=O)n(CC(=O)N2CCCc3ccccc32)c2c1c(C)nn2-c1cccc(F)c1	none (no result: DRD3 antagonist)
COCc1cc(C)nc(SCC[N+](C)(C)CC(=O)Nc2cccc(C)c2)c1C#N	none
CSC1=N/C(=C\c2cccnc2)C(=O)N1c1ccccc1	D1 antagonist -43
O=C(CCC1N=C2c3ccccc3N=C(SCc3cccc(F)c3)N2C1=O)NCc1cccs1 (stereo unspecified)	none (no result: DRD3 antagonist)
CSc1nc(NCc2ccco2)c2c3c(sc2n1)CN(C)CC3	D1 antagonist -42 (no result: DRD3 antagonist, D3 ag)
COc1ccc(CCNC(=O)CCCn2c(=O)c3ccccc3n(Cc3cccc(Cl)c3)c2=O)cc1OC	none (no result: DRD3 antagonist)
CCOC(=O)CC(NC(=O)CCc1c(C)nc2c(c(C)nn2-c2ccc(C)c(C)c2)c1C)c1ccc(C)cc1 (stereo unspecified)	none (no result: DRD3 antagonist)
Cc1ccccc1CN1C(=O)c2ccccc2S(=O)c2ccc(C(=O)NCc3ccco3)cc21 (stereo unspecified)	none (no result: DRD3 antagonist)
CCOc1ccc(-n2c(C)cc(/C=N/Nc3nc(C)cc(=O)[nH]3)c2C)cc1	D1 antagonist -35
CCOC(=O)N=Nc1c(O)n(CC)c2ccccc12	none
O=C(NCCN1CCN(c2cccc(Cl)c2)CC1)C1COc2ccccc2C1 (stereo unspecified)	D1 antagonist -86.5 (no result: DRD3 antagonist)
Cc1cc(OCC(O)CNC(C)c2ccccc2)ccc1C(C)C (stereo unspecified)	D1 agonist 30
Cc1cc(C)nc(S/C=C/C(=O)c2ccccc2F)n1	DRD3 antagonist -85
Nc1ncnc2c1ncn2[C@@H]1O[C@H](CNC(=O)[C@@H](N)CO)[C@@H](O)[C@H]1O	none (no result: D1 antagonist, D1 PAM, D1 agonist)
